Bioassay records: PubChem, National Center for Advancing Translational Sciences (NCATS)
D2 antagonist = D2 dopamine receptor (human) antagonism. AID 485344. HEK293 TREx D2 cells, calcium flux, dopamine EC80. P14416. inhibition, % at 10 µM. actives 2% (n = 340,000); in the data active means inhibition above about 30%; inactive means below that, where a call was filed
Target sequence (P14416 whole entry, looked up): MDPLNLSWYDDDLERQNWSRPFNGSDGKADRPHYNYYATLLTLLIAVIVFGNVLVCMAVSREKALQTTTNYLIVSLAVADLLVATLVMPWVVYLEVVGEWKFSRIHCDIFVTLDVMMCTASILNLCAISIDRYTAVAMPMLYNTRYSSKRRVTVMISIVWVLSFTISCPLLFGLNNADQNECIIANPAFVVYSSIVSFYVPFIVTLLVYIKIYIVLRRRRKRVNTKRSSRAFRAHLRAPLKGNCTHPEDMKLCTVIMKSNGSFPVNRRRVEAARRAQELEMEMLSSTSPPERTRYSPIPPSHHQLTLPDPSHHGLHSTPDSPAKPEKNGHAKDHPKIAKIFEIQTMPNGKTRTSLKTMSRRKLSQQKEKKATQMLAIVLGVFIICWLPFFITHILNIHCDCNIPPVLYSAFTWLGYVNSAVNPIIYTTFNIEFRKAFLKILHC
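Calcium flux kinetic readout in an inducible HEK293 TREx D2 line plated overnight at 30 C. After 180 s compound exposure, an EC80 dopamine challenge follows with another 180 s kinetic read to detect antagonism.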
D2 ag-1 = activates the human D2 dopamine receptor; P14416; DiscoveRx PathHunter D2 beta-arrestin, luminescence, 90 min; 100% = 57 uM dopamine signal; activation, % (test concentration not listed); actives 0.084% (n = 360,000); AID 624465; in the data active means activation above about 40%; inconclusive means between about 15% and that limit
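Agonist mode: compounds alone added to overnight-plated D2 PathHunter cells for 90 min at 37 C, with 57 uM final dopamine (EC100) defining full response. Beta-arrestin recruitment detected by chemiluminescent reagent, read after 1 h at ambient temperature.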
D2 PAM-1 = potentiates the human D2 dopamine receptor allosterically | P14416 | DiscoveRx D2 beta-arrestin cells, luminescence, 90 min; 100% = 57 uM dopamine signal | potentiation, % (no concentration beside the values) | actives 0.23% (n = 360,000) | AID 624464; in the data active means potentiation above about 50%; inconclusive means mostly about 30% to 49%
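D2 cells co-treated with compound plus 50 nM dopamine (EC20) for 90 min at 37 deg C to detect potentiation. Beta-arrestin recruitment was read as enzyme-fragment luminescence after 1 h at ambient temperature. Full response was set by 57 uM dopamine.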
D2 PAM-2 = positively modulates the human D2 dopamine receptor allosterically; P14416; potentiation, % at 10 µM; HEK293 T-REx D2, calcium flux, EC20 dopamine potentiation; actives 0.34% (n = 340,000); AID 485347;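 active means potentiation over 3 SD above the plate norm, cut at about 30% in these data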
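Using a no-wash calcium dye in inducible, force-coupled HEK293 Trex cells expressing D2, we tracked fluorescence each second for 180 s after compound, then for 180 s after EC20 dopamine to detect augmented signalling.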
D2 ag-2 = D2 dopamine receptor (human) agonism; P14416; HEK293 T-REx D2 cells, calcium flux agonist mode; AID 485358; activation, % at 2 µM; actives 0.53% (n = 340,000);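 active means activation over 3 SD above normal in the single-dose calcium agonist read, cut at about 30% in these data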
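In this primary screen, compounds producing a positive calcium signal within 180 s of addition to tetracycline-induced, force-coupled HEK293 Trex D2 cells are flagged; cells are dye-loaded with a no-wash calcium kit beforehand.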
D3 arrestin ag = D3 receptor agonism confirmed, beta-arrestin readout. DiscoveRx D3 beta-arrestin cells, luminescence, 90 min. Potency, µM (highest dose often 76.9 µM), actives largely listed as activators. AID 720506. shares compounds with D2 ag-2. actives 4% (n = 2,300); further: nearly all actives have a fitted effect of over 70% in size
D2 ag-3 = counter-screen for D3 agonists: human D2 dopamine receptor agonism | shares compounds with D2 ag-2 | DiscoveRx PathHunter D2 beta-arrestin, luminescence, 90 min; response scale: percent relative to full dopamine signal | Potency, µM (top dose mostly 76.9 µM), hits mostly activators | actives 5.9% (n = 2,300) | AID 720507; further: nearly all actives have a fitted effect of over 70% in size
Large screens that a line does not name were inactive (follow-up assays come after a bar, where shown). This is a sample that favours compounds with a hit; in the whole collection about 2.4% have one here. Unless noted, the call rests on the fitted dose curve; in most records, active means well fitted activation curve with a large enough effect; inconclusive means small, poorly fitted or top-dose-only effect; inactive means flat fitted curve, though single readings scatter.

Cc1ccc(Cn2cccc(C(=O)Nc3ccc(C)c(Cl)c3)c2=O)cc1	none (no result: D2 antagonist, D2 ag-1, D2 PAM-1)
CCCN1CCO[C@@H]2c3cc(O)ccc3OC[C@H]21	D2 antagonist 72.2, D2 ag-1 83.5, D2 PAM-1 97.4, D2 ag-2 68.2 | D3 arrestin ag 0.0447µM | D2 ag-3 0.0708µM
COC(=O)C1=C(c2ccc(F)cc2OCc2ccccc2)C[C@@H]2CC[C@H]1N2C(=O)NCc1ccccc1Cl	none | D3 arrestin ag inactive | D2 ag-3 inactive
COc1ccccc1N1CCN(Cc2cccc(OC)c2O)CC1	D2 antagonist 81, D2 ag-2 74 | D3 arrestin ag inactive | D2 ag-3 inactive
Oc1cc2c(cc1CN1CCN(c3ccccc3F)CC1)OCO2	D2 antagonist 76.4, D2 ag-2 66.2 | D3 arrestin ag inactive | D2 ag-3 inactive
CN1C(=O)/C(=C\c2ccc(N3CCCCC3)o2)C(=O)NC1=S	D2 ag-2 33.4 | D3 arrestin ag inactive | D2 ag-3 inactive
COc1c2c(cc3c1OCO3)CC[N+](C)=C2	none | D3 arrestin ag inactive | D2 ag-3 inactive
CSc1ccc(C(=O)C2CCCN(C)C2)cc1 (stereo not given)	none
Cc1cccc(N2C(=O)NC(=O)/C(=C\C=C\c3ccco3)C2=O)c1	none | D3 arrestin ag inactive | D2 ag-3 inactive
Cc1ccc(-n2c(=O)[nH]c3ccc(Br)cc3c2=O)cc1	none (no result: D2 antagonist, D2 ag-1, D2 PAM-1)
COC(=O)C1=C(c2ccccc2OCc2ccccc2)C[C@@H]2CC[C@H]1N2C(=O)NCc1ccc(OC)c(OC)c1	none | D3 arrestin ag inactive | D2 ag-3 inactive
CCOc1ccc2nc(NC(=O)c3cccn(Cc4ccccc4Cl)c3=O)sc2c1	none (no result: D2 antagonist, D2 ag-1, D2 PAM-1)
Cn1c(=O)n(C)c2cc(CNCCc3ccccc3F)ccc21	none (no result: D2 antagonist, D2 ag-1, D2 PAM-1)
CCCN1CC[C@@H]2c3cc(O)ccc3CC[C@@H]21	D2 antagonist 73, D2 ag-2 66 | D3 arrestin ag inconclusive | D2 ag-3 inconclusive
CCN(CC)C(=O)N[C@H]1C[C@@H]2c3cccc4[nH]cc(c34)C[C@H]2N(C)C1	D2 antagonist 83.3, D2 ag-1 inconclusive, D2 ag-2 83.3 | D3 arrestin ag inconclusive | D2 ag-3 0.002µM
CCCC1=C(C(=O)OCC)C2(C(=O)Nc3ccc(C)cc32)C(C#N)=C(N)O1 (stereo not given)	D2 PAM-1 inconclusive
O=C(Nc1ccccc1)Oc1ccccc1	none
Cc1cc(-n2c(/C=C/c3ccc(Br)s3)nc3ccccc3c2=O)ccc1Br	none (no result: D2 antagonist, D2 ag-1, D2 PAM-1, D2 ag-2)
O=C(CN1CC=C(c2ccccc2)CC1)NC(=O)NCc1ccco1	D2 antagonist 39.6, D2 ag-2 54.1 | D3 arrestin ag inactive | D2 ag-3 inactive
NC1CCc2cc(O)c(O)cc2C1 (stereo not given)	D2 antagonist 100.7, D2 ag-1 100.0, D2 PAM-1 103.1, D2 ag-2 90.6 | D3 arrestin ag 0.0224µM | D2 ag-3 0.0141µM
O=S1(=O)N(Cc2ccccc2Cl)CCCN1Cc1ccccc1Cl	none (no result: D2 antagonist, D2 ag-1, D2 PAM-1)
COc1ccc(NC(=O)CN2CC=C(c3ccccc3)CC2)cc1S(=O)(=O)N1CCOCC1	D2 ag-2 54 | D3 arrestin ag inconclusive | D2 ag-3 inactive
CCOc1ccc(N2C(=O)NC(=O)/C(=C\c3ccc(N4CCOCC4)cc3C)C2=O)cc1	D2 ag-2 55 | D3 arrestin ag inactive | D2 ag-3 inactive
CCc1ccc(NC(=O)c2cccn(Cc3cccc([N+](=O)[O-])c3)c2=O)cc1	none (no result: D2 antagonist, D2 ag-1, D2 PAM-1)
CC(C)C[C@H]1C(=O)N2CCC[C@H]2[C@]2(O)O[C@](NC(=O)[C@@H]3C=C4c5cccc6[nH]c(Br)c(c56)CC4N(C)C3)(C(C)C)C(=O)N12 (stereo not given in full)	D2 antagonist 94, D2 ag-1 55, D2 PAM-1 inconclusive, D2 ag-2 80 | D3 arrestin ag inconclusive | D2 ag-3 0.28µM
CC(C)C[C@H]1C(=O)N2CCCC2[C@]2(O)O[C@](NC(=O)[C@@H]3C=C4c5cccc6[nH]cc(c56)CC4N(C)C3)(C(C)C)C(=O)N12 (stereo not given in full)	D2 antagonist 78, D2 ag-1 122, D2 PAM-1 54, D2 ag-2 73 | D3 arrestin ag inconclusive | D2 ag-3 0.28µM
